Measurements: PubChem BioAssay AID1259374 (The Scripps Research Institute Molecular Screening Center, 2018)
Out of some 650,000 compounds screened, about 5,900 (0.91%) were called active. Shown is part of a subset that was picked to be rich in actives. Unmarked numbers belong to inactive results. Cut-off read from the data, not from the text of the source: active = inhibition above about 50%; inactive = the rest.

Target: Microphthalmia-associated transcription factor (Homo sapiens) (UniProt O75030)
Assay: MITF inhibitors, primary screen, biochemical, AlphaScreen, human (AID 1259374);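 note: 0% = vehicle wells with protein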
Conditions: AlphaScreen MITF homodimerization, bead proximity signal; at 2.6 µM; stronger effect = higher value

Chain of Microphthalmia-associated transcription factor (Homo sapiens) (O75030 whole entry, looked up): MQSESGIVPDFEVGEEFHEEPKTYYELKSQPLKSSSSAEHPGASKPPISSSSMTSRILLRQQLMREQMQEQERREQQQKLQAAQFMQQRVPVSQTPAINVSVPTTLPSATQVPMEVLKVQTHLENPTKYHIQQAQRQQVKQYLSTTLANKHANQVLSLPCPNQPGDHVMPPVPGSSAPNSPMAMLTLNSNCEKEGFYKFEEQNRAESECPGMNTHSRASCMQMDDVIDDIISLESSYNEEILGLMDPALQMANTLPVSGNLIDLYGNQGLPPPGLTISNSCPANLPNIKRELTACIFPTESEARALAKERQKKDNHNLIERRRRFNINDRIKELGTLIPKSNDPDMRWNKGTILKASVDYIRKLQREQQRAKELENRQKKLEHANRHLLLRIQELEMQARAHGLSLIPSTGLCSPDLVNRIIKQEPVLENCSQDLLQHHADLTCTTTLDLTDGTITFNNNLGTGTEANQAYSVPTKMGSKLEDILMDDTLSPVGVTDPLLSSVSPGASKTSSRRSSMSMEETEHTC

SMILES | inhibition
COc1ccc(N2CCN(Cc3ccc(Br)s3)CC2)cc1 | 71.6% (active)
COc1cccc(CN2CCC(C(=O)NC(C)(C)C)CC2)c1 | 18.9%
CCCn1c(SCC(=O)Nc2ccc(C(C)=O)cc2)n[nH]c1=O | -6.45%
C/C(=N\Nc1nc(C(C)(C)C)cs1)c1ccccc1O | 6.2%
Clc1ccc(OCCOCCn2ccnc2)c(Br)c1 | 46.3%
COc1ccc(N(C(=O)Cc2nc(N)n[nH]2)C2(C(=O)Nc3ccccc3)CCCCC2)cc1 | -1.47%
COc1ccc(-c2nc3ccccc3[nH]2)cc1OC | 10.1%
COc1cc(N/N=C(\C)c2ccc([N+](=O)[O-])cc2)ncn1 | 9.19%
COCCN(CCOC)C(=O)CSc1nnc2nc(C)cc(C)n12 | 9.62%
CC(=O)NS(=O)(=O)c1ccc(-c2ccc(C=C(C#N)C#N)o2)cc1 | 64.8% (active)
CCOCc1nnc(NC(=O)C2CC(=O)N(c3ccc(C)cc3)C2)s1 (stereo not drawn) | 9.92%
Nc1ccc(S(=O)(=O)O)c2cc(S(=O)(=O)O)cc(O)c12 | 63.3% (active)
CC1CN(CCOc2ccc(Cl)c3ccccc23)CC(C)O1 (stereo not drawn) | 27.1%
Brc1cccc(CN2CCN(Cc3cccnc3)CC2)c1 | 77.7% (active)
CNC(=O)/C(C#N)=C/c1cn(CC(=O)NCCOC)c2ccccc12 | 5.66%
CCCCCCOC(=O)c1cc(C(=O)OCCCCCC)c(C)nc1C | 55.6% (active)
O=C(Nc1nc2ccccc2n1CCOc1ccc(F)cc1)c1ccc(Cl)cc1 | -6.19%
O=C(N/N=C/c1cc(Br)ccc1O)c1cc(-c2cccs2)[nH]n1 | 17.6%
O=C(Cn1nnc2ccccc21)N/N=C/c1c(O)ccc2ccccc12 | 14.9%
C[C@H](O)[C@H]1NC(=O)[C@H]2CN(C(=O)c3ccccc3)CCN2C1=O | -12.5%
O=S(=O)(c1ccc(C2Nc3ccc(Cl)cc3C3C=CCC32)cc1)N1CCOCC1 (stereo not drawn) | -9.39%
CCOC(=O)C1C2C=CC3(CN(c4ccc(C)cc4)C(=O)C13)O2 (stereo not drawn) | 0.13%
O=C(NCC1CCCO1)C1CCC(Cn2c(SCc3ccc([N+](=O)[O-])cc3)nc3ccccc3c2=O)CC1 (stereo not drawn) | 1.86%
N#CC1=C(N)N(c2sc3c(c2C#N)CCCC3)C2=C(C(=O)CCC2)C1c1ccc(Br)s1 (stereo not drawn) | 13.4%

SMILES | inhibition
O=S(=O)(NCC(c1ccc2c(c1)OCO2)N1CCOCC1)c1cccs1 (stereo not drawn) | 1.27%
COc1ccc2c(c1)CC(C(=O)Nc1ccc(-c3cn[nH]c3)cc1OCc1ccccc1)CO2 (stereo not drawn) | 62.3% (active)
CC(=O)N1C(=O)C(=O)c2cc(Cl)ccc21 | -11.3%
COc1cc(C(=O)N2CCCC2)c([N+](=O)[O-])cc1OC | 9.4%
O=C1c2ccccc2C(=O)c2c1cccc2S(=O)(=O)N1CCCC1 | 10.2%
CSc1ncc(/C=C2/C(=O)NC(=O)N(c3ccccc3)C2=O)cn1 | 0.31%
CCN(CC)C(=O)C1CCCN(Cc2ccc([N+](=O)[O-])cc2)C1 (stereo not drawn) | 27.7%
COC(=O)c1sc(NC(=O)c2ccccc2C)c(C#N)c1C | 58.6% (active)
CCOC(=O)C(NC(=O)c1ccc(N2CC3CC(C2)c2cccc(=O)n2C3)c(NC(=O)c2cc(OC)cc(OC)c2)c1)C(=O)OCC (stereo not drawn) | -6.03%
C/C(N)=C(/C#N)C(=O)CSc1cccc[n+]1[O-] | -1.32%
Cc1ccc2nc3sc(C(=O)N4CC(=O)Nc5ccccc54)c(N)c3cc2c1 | -4.39%
COc1cccc(CN2CCN(Cc3ccc(C(F)(F)F)cc3)CC2)c1OC | 77.8% (active)
COc1ccc(CN2CCC3(CC2)CC3C(=O)NCc2ccccc2C(F)(F)F)cc1O (stereo not drawn) | 0.47%
COc1ccc(/C(O)=C/c2nc3cc(C)ccc3oc2=O)cc1OC | 3.89%
COC(=O)CSCC(=O)Nc1cc(C(F)(F)F)ccc1Cl | 3.79%
COc1cc(CN2CCC(O)CC2)ccc1OCc1ccccc1 | -15%
O=C(OCCN1CCOCC1)c1c(Cl)nc2sccn12 | 68.3% (active)
COc1cc(Br)cc(CN2CCCN(C)CC2)c1O | 7.81%
Cc1ccc(NC(=O)COC(=O)CCC(=O)Nc2sc3c(c2C(N)=O)CCC3)cc1F | 84.3% (active)
CCC(C)(C)C(=O)N1CCN(Cc2ccc3c(c2)OCO3)CC1 | 9.89%
Cc1ccc(NC(=O)C2C3C=CC4(O3)C2C(=O)N(C2CCCCCCC2)C4C(=O)NC2CCCCC2)cc1Cl (stereo not drawn) | -0.34%
CNC(=O)c1c(NC(=O)C2CCCCC2)sc2c1CCC(C)C2 (stereo not drawn) | -7.36%
O=C(Nc1nc(-c2ccc(Br)cc2)cs1)N1CCOCC1 | 6.09%
CCCS(=O)(=O)N1CCN=C1SCc1cccc(Cl)c1 | 18.8%

SMILES | inhibition
COc1ccc(S(=O)(=O)N(C)CC(=O)Nc2ccc(F)cc2F)cc1OC | -13.8%
CC(Nc1ccc(-c2cccc(C=O)c2)cn1)c1ccc(F)cc1 (stereo not drawn) | 7.6%
COc1ccc(O)c(/C=N/NC(=O)c2ccc(NC(C)=O)cc2)c1 | 17.1%
CCN1C(=O)/C(=C/c2ccc(-c3ccc(Br)cc3)o2)N(CC)C1=S | -10.4%
CC(C)n1cnc2c(NCc3cccc(C(F)(F)F)c3)nc(Nc3ccncn3)nc21 | 12.6%
Cc1cccc(C(=O)Nc2ccc3oc(-c4ccc(Cl)c(Cl)c4)nc3c2)c1 | 6.63%
C=CCOc1ccc(C2Nc3ccccc3-c3nnc(SC)nc3O2)cc1 (stereo not drawn) | 3.95%
COc1cc(Nc2nc(-c3ccc(OC)c(OC)c3)nc3ccccc23)cc(OC)c1 | -23%
CCOc1cc2c(cc1/C=C1/NC(=O)N(CC(=O)Nc3ccccc3C)C1=O)OCO2 | 12.6%
CCNc1cc(NCCO)c2noc3c2c1C(=O)c1ccccc1-3 | 27.5%
COc1cc(/C=N/NC(=O)c2cccnc2)ccc1Oc1ccc([N+](=O)[O-])cc1[N+](=O)[O-] | 12.4%
COc1cc(CN2CCN(Cc3cc(OC)c(OC)cc3OC)CC2)cc(OC)c1 | 75.9% (active)
CN(C)c1ccc(C2/C(=C(/O)c3ccccc3)C(=O)C(=O)N2CCO)cc1 (stereo not drawn) | -0.75%
Clc1cccc(CN2CCN(c3ccccn3)CC2)c1 | 50.1%
CN1CCN(c2cc(NCCCC(=O)O)c3c4c(onc24)-c2ccccc2C3=O)CC1 | 10.3%
CCN1CCN(CC(=O)Nc2ccc(N(CC)CC)cc2C)CC1 | 70.1% (active)
CN1CCN(CC(O)COc2ccc3ccccc3c2)CC1 (stereo not drawn) | 18.6%
Cc1ccc(C)c(NC(=O)CN(Cc2ccccc2)S(=O)(=O)c2ccc(Br)cc2)c1 | -9.84%
C=CCc1ccc(OCCN2CC(C)OC(C)C2)c(OC)c1 (stereo not drawn) | 34.3%
COc1cc(CN2CCN(Cc3ccccc3Cl)CC2)cc(OC)c1OC | 74.9% (active)
CC1=CC(C)(C)N2C(=O)C(=O)c3cc(OC(=O)C(C)(C)C)cc1c32 | -9.06%
COc1ccc(Br)cc1CN1CCN(C(C)=O)CC1 | 2.27%
O=C(COc1ccc(Cl)cc1Cl)Nc1ccc(Br)cn1 | 9.36%
Cc1ccc(C(C)C)c(OCCCn2ccnc2)c1 | 9.69%

SMILES | inhibition
O=C(N/N=C/c1ccncc1)c1cnn(-c2ccccc2)c1C(F)(F)F | -19.6%
CCN(CC)CCNC(=O)c1sc2ncn(Cc3ccccc3F)c(=O)c2c1C | -7.31%
c1ccc(CN2CCC(N=C3NN=C(c4ccc5c(c4)OCCO5)CS3)CC2)cc1 | -10.7%
CCOc1ccc(OCCCCNCCO)cc1 | 63.6% (active)
Cc1cccc(Nc2nc(=O)[nH]nc2C)c1 | 13.2%
COc1ccc(-c2nc3n(c2NC(C)(C)C)CCNC3)cc1 | 0.05%
COc1ccc2c(c1)CC(c1nc(Nc3ccc4cnccc4c3)c3ccccc3n1)CO2 (stereo not drawn) | 55.2% (active)
COc1cccc(OC)c1C(=O)NNC(=O)c1cccc(C)c1O | -15.2%
COc1cccc(/C=N/Nc2nc(=O)[nH]nc2C)c1OC | 35%
O=C(c1ccc(-n2c(=S)[nH]c3ccccc3c2=O)cc1)N1CCN(C2CCCCC2)CC1 | 6.86%
c1ccc(OCCCCn2nnc(-c3ccncc3)n2)cc1 | 10.3%
O=C(O)C1C2C=CC(O2)C1C(=O)Nc1nccs1 (stereo not drawn) | 81.7% (active)
CC(=O)c1ccc(NC(=O)C(C)NCc2ccc(C)cc2)cc1 (stereo not drawn) | 76% (active)
c1ccc(COc2ccccc2CNCc2cccnc2)cc1 | -4.27%
O=C(NN1C(=O)c2ccccc2C1=O)c1cccc(F)c1 | 69.1% (active)
CCOC(=O)c1c(NC(=O)c2ccccc2Br)sc2c1CC(C)(C)NC2(C)C | 3.37%
C1=CC2CC1CC2CN1CCN(Cc2c[nH]c3ccccc23)CC1 (stereo not drawn) | 64.4% (active)
CCN(Cc1ccccc1)Cc1ccc([N+](=O)[O-])cc1 | 60% (active)
COCCCN1C(=O)c2cccc3cccc(c23)C1=O | 1.36%
Cc1ccc(CN2CCOCC2)c(C)c1 | -2.63%
COCCCNC(=O)Nc1ccc(Cl)c(Cl)c1 | 9.41%
